Experimental findings from PubChem BioAssay are described below.

Active and inactive are the calls of the source.

Experiment [1] has as its system Plasmodium falciparum Sir2 (PF13_0152, Sir2A). In words: Plasmodium falciparum Sir2A binding compounds – biochemical, small-molecule microarray, 635 nm fluorescence, primary screen (AID 1098).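 Further: score merges spot fluorescence intensity with its signal-to-noise ratio.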 Conditions: fluorescence 635 nm, higher = more signal.
Experiment [2] can be described thus: probe aDKK1 binding to arrayed compounds – biochemical, biotinylated probe, 635/667 nm fluorescence, primary screen (AID 1099).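 Further: score merges 667nm spot fluorescence with signal to noise across triplicate slides.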 Conditions: small-molecule microarray, higher = more signal.
Experiment [3] can be described thus: probe aCHRDL2 binding to arrayed compounds – biochemical, biotinylated probe, 635/667 nm fluorescence, primary screen (AID 1100). Conditions: small-molecule microarray, higher = more signal.
Experiment [4] in a line: change in splice reporter luminescence, either direction, cell-based, HEK293, spliceosome inhibition project, primary screen (AID 1101).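 Further: HEK293 cells carrying a splicing-competent luciferase reporter gene; test concentration not given here.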 Conditions: HEK293 splicing luciferase reporter, 24 h, higher = more signal, called active from +8 up or from −8 down. In general terms: In a reporter assay the amount or activity of a reporter protein is the signal.
The target of experiment [5] is Fibroblast growth factor 10 (Homo sapiens) (UniProt O15520). In words: compounds binding fibroblast growth factor 10 – biochemical, small-molecule microarray, 635 nm fluorescence, primary screen (AID 1102). The settings on record: FGF10 binding, fluorescence 635 nm, higher = more signal.
Experiment [6] has as its system glycogen synthase kinase-3 (GSK3A per assay name; protocol says GSK3B). In words: compounds binding glycogen synthase kinase-3 – biochemical, small-molecule microarray, 635 nm fluorescence, GSK3A, primary screen (AID 1103). Further: the record names both GSK3A and GSK3B. The settings on record: fluorescence 635 nm, higher = more signal.
Experiment [7] deals with Epidermal growth factor receptor (Homo sapiens) (UniProt P00533). In words: compounds binding epidermal growth factor receptor – biochemical, small-molecule microarray, 635 nm fluorescence, primary screen (AID 1104).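 Further: score merges 667 nm emission intensity with spot signal to noise over triplicate slides.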 The settings on record: EGFR binding, higher = more signal.
The target in experiment [8] is Follistatin-related protein 3 (Homo sapiens) (UniProt O95633). In words: compounds binding follistatin-related protein 3 – biochemical, small-molecule microarray, 635 nm fluorescence, primary screen (AID 1105).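 Further: score merges emission near 667 nm and signal to noise per printed spot across three slides.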 The settings on record: FSTL3 binding, higher = more signal.
Experiment [9] addresses Dickkopf-related protein 1 (Homo sapiens) (UniProt O94907). In words: small molecules binding DKK1 protein – biochemical, small-molecule microarray, 635 nm fluorescence scan, primary screen (AID 1106).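 Further: score merges emission near 667 nm with signal to noise over three replicate slides.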 Conditions: higher = more signal.
Experiment [10] relates to Inhibin beta A chain (activin A). In words: small molecules binding activin A – biochemical, small-molecule microarray, 635 nm fluorescence scan, primary screen (AID 1107).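 Further: mouse activin A protein probed at 4.33 µg/mL on printed slides; score merges bound-protein fluorescence near 667 nm with spot signal-to-noise.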 Conditions: INHBA, higher = more signal.
Experiment [11] has as its system Human papillomavirus type 1a protein E7 (residues 44-93). In words: small molecules binding HPV E7 44-93 – biochemical, small-molecule microarray, residues 44-93, 635 nm fluorescence, primary screen (AID 1108).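 Further: E7 fragment applied at 1 µg/mL in TBST for 1 h at 4 C; score combines spot fluorescence with its signal to noise ratio.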 Conditions: fluorescence 635 nm, higher = more signal.
A short description of experiment [12]: hepatitis C replication reporter changes, two-sided – Huh7 cells, luciferase reporter, HCV replication inhibitor project, primary screen (AID 1109).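 Further: huh7 hepatoma cells harbouring a luciferase neomycin HCV replicon reporter; luciferase luminescence as measure of HCV replicon replication; test concentration not given here.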 Conditions: Huh7 HCV replicon luciferase reporter, 48 h; higher = more signal.
In experiment [13] the target is Left-right determination factor 2 (Homo sapiens) (UniProt O00292). In words: small molecules binding LEFTY2 protein – biochemical, small-molecule microarray, 635 nm fluorescence scan, primary screen (AID 1110). Conditions: higher = more signal.
Experiment [14] addresses Calmodulin-1 (Homo sapiens) (UniProt P0DP23). In words: small molecules binding calmodulin-1 with EGTA – biochemical, small-molecule microarray, Cy5-labelled CALM1, profiling panel (AID 1111).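 Further: labelled calmodulin applied in Tris saline Tween buffer holding calcium plus EGTA and DTT.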 The settings on record: Cy5-CALM1 binding fluorescence, higher = more signal.
For experiment [15] the target is unchanged. In words: small molecules binding Ca-loaded calmodulin-1 – biochemical, small-molecule microarray, Cy5-labelled CALM1, plus calcium, artefact control for SMM control-protein annotation, profiling panel (AID 1112).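 Further: score merges spot fluorescence with signal to noise from triplicate slides.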 The settings on record: Cy5-CALM1 binding fluorescence, higher = more signal.
A short description of experiment [16]: probe aWnt5a binding to arrayed compounds – biochemical, biotinylated probe, 635/667 nm fluorescence, primary screen (AID 1113).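 Further: score merges 667 nm fluorescence intensity with signal-to-noise per printed feature.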 The settings on record: small-molecule microarray, higher = more signal.
Experiment [17] in a line: probe aShh binding to arrayed compounds – biochemical, biotinylated probe, 635/667 nm fluorescence, primary screen (AID 1114).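 Further: probe is biotin-labelled aShh protein from a stem cell growth factor screen; measures binding of labelled protein to compounds printed on the slide; score merges feature fluorescence at 667 nm with signal-to-noise.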 Conditions: small-molecule microarray, higher = more signal.
Experiment [18] can be described thus: probe aNog binding to arrayed compounds – biochemical, biotinylated probe, 635/667 nm fluorescence, primary screen (AID 1115).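 Further: probe is biotinylated aNog protein used at 0.15 µg/mL for 1 h at 4 C; z-score combines 667 nm fluorescence of each spot with its signal to noise.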 The settings on record: small-molecule microarray, higher = more signal.
For experiment [19], the target named is Torsin-1A-interacting protein 1 (Homo sapiens) (UniProt Q5JTV8). In words: compound microarray binding of lysate hLAP1 – cell lysate, small-molecule microarray, COS7 lysate, 635/667 nm fluorescence, primary screen (AID 1116). Conditions: 635 nm fluorescence, higher = more signal.
The target in experiment [20] is Alpha-bungarotoxin (Bungarus multicinctus) (UniProt P60615). In words: compounds binding labelled alpha-BTX control protein – biochemical, small-molecule microarray, Alexa647 label, 635/667 nm fluorescence, artefact control for SMM control protein annotation, profiling panel (AID 1117). Conditions: alpha-BTX-A647 binding fluorescence, higher = more signal.
Alpha-bungarotoxin (Bungarus multicinctus), sequence (P60615 whole entry, looked up): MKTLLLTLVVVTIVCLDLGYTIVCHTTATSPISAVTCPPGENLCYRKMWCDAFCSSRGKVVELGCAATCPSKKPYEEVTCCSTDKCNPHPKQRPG

Fibroblast growth factor 10 (Homo sapiens), sequence (O15520 whole entry, looked up): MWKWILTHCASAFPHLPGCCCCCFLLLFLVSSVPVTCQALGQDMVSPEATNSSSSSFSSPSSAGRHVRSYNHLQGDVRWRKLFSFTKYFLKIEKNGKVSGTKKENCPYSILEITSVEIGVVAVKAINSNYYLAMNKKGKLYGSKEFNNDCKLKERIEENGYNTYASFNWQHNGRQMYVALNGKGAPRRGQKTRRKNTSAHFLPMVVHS
Epidermal growth factor receptor (Homo sapiens), sequence (P00533 whole entry, looked up): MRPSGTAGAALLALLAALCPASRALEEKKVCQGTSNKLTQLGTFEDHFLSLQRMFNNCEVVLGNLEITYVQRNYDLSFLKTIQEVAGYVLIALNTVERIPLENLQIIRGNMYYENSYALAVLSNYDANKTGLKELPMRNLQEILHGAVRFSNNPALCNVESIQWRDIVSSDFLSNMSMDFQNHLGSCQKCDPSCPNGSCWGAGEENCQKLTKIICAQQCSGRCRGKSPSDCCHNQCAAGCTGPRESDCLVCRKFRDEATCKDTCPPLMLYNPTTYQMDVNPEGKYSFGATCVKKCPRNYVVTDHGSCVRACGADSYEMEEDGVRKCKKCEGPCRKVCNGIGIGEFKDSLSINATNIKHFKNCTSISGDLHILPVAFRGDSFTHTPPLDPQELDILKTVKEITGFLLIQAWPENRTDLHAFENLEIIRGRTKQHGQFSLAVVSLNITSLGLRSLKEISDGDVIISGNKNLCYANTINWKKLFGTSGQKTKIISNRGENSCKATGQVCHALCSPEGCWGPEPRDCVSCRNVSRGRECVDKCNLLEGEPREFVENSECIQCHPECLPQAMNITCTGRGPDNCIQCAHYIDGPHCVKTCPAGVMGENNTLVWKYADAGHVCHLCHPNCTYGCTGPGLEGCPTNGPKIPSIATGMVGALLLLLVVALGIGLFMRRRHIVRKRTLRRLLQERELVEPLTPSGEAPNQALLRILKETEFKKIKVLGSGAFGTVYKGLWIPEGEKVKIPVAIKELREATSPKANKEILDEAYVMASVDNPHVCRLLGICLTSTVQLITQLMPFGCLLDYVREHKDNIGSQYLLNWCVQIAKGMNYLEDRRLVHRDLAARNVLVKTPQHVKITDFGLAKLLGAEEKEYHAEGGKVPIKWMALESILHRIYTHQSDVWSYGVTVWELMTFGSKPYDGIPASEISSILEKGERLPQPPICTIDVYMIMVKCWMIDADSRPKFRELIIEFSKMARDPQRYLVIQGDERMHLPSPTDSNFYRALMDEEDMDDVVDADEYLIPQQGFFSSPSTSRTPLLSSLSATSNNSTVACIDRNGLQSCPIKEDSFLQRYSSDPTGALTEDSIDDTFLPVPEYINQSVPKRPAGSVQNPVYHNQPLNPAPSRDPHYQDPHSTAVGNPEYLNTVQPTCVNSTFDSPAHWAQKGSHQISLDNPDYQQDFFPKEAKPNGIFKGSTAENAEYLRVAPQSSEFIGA
Follistatin-related protein 3 (Homo sapiens), sequence (O95633 whole entry, looked up): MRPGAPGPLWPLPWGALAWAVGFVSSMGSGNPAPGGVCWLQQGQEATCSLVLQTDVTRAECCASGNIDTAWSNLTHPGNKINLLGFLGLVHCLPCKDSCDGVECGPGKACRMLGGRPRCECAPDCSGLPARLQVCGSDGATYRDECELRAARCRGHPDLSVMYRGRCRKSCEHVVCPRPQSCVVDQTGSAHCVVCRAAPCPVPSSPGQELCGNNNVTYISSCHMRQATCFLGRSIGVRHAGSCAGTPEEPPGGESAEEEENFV
Torsin-1A-interacting protein 1 (Homo sapiens), sequence (Q5JTV8 whole entry, looked up): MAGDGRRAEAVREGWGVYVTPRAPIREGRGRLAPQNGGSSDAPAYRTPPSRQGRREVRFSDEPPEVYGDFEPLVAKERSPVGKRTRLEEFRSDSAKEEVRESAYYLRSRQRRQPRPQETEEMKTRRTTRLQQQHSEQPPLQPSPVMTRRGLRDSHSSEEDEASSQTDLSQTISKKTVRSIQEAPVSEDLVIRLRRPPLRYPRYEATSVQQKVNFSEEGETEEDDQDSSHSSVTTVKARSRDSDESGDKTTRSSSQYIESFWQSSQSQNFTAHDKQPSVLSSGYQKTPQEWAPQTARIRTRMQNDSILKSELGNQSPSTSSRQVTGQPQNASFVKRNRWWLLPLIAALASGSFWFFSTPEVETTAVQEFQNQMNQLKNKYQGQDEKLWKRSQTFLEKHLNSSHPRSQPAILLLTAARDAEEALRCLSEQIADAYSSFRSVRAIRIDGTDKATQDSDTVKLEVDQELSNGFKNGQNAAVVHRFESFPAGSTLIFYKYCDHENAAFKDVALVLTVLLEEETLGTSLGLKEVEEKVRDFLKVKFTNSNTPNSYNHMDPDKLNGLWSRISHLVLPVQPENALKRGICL
Left-right determination factor 2 (Homo sapiens), sequence (O00292 whole entry, looked up): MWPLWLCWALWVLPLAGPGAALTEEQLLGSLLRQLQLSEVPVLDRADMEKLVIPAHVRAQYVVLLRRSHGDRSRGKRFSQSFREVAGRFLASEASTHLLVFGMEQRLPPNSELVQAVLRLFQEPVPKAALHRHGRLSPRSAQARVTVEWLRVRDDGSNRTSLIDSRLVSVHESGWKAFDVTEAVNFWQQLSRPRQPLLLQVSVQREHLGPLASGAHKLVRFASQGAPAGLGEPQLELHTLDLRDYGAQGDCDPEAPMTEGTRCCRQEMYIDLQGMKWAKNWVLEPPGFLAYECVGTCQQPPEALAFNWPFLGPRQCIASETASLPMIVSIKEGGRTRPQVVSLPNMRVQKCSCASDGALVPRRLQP
Dickkopf-related protein 1 (Homo sapiens), sequence (O94907 whole entry, looked up): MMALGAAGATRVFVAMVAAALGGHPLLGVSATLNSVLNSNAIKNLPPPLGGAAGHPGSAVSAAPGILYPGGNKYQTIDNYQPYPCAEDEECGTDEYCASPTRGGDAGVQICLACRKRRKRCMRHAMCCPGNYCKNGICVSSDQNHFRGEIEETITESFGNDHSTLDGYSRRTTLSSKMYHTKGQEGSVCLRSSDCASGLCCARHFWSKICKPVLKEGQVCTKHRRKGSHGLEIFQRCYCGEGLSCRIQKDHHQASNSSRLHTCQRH

In the case of `O=C1OCCC=C[C@H]2OC34C=CCN(c5ccc6ccccc6c5)C(=O)[C@H]3N(CCO)C(=O)[C@@H]4C12` (stereo not given in full), the composite z-score in experiment [1] was 1.89; in experiment [2] it was -0.886; in experiment [3], -0.465; in experiment [5] it was -0.0326; in experiment [6] it was -0.327; in experiment [7], -0.405. Besides, the composite z-score in experiment [8] was -0.114; in experiment [9], -0.951; in [10], -0.666; in experiment [11], -0.988; in experiment [13], -0.277; in experiment [14], -0.237. Moreover, the composite z-score in experiment [15] was -0.419; in [16] it was -0.219; in experiment [17] it was -0.383; in [18] it was -0.453; in [19] it was 0.468; in experiment [20], 0.0797. Further, the z-score in experiment [4] is -0.502 (inactive); in [12] it was -0.07.

Take `C=C(COC)/C(=C/C[C@H](OC(C)=O)c1ccccc1OCCO)c1cc(C(=O)OC)ccc1OC`: the composite z-score in [1] was 0.989; in experiment [2] it was -0.103; in experiment [3], -0.0952; in experiment [5], 1.05; in [6], 0.196; in experiment [7], -0.607. Moreover, the composite z-score is 0.186 in experiment [8]; 0.189 in experiment [9]; 0.289 in experiment [10]; 0.992 in [11]; -0.138 in experiment [13]; -0.471 in experiment [14]. Also, the composite z-score was -1.12 in experiment [15]; -0.124 in experiment [16]; 0.13 in experiment [17]; -0.194 in experiment [18]; -0.134 in experiment [19]; 1.63 in experiment [20]. Besides, the z-score in experiment [4] is -0.907 (inactive); in experiment [12] it was -1.91.

Take `COC(=O)[C@]1(Cc2ccccc2)N=C(c2ccc(OCCCO)cc2)O[C@@H]1c1ccccc1CN=[N+]=[N-]`: the composite z-score is 0.965 in [1]; 0.266 in experiment [2]; 0.98 in experiment [3]; 0.506 in [5]; 0.509 in [6]; -0.296 in experiment [7]. Also, the composite z-score in experiment [8] was 0.175; in [9], -0.0456; in [10] it was 0.702; in experiment [11] it was 1.37; in [13] it was -0.383; in experiment [14], 0.63. Besides, the composite z-score was -0.293 in experiment [15]; -0.0944 in experiment [16]; 0.0796 in experiment [17]; 0.537 in experiment [18]; 1.11 in experiment [19]; 1.01 in experiment [20]. The values for the z-score in experiment [4] and in experiment [12] were 1.76 (inactive) and -3.37, respectively.

Consider `CCOC(=O)C1=CCC(c2cc3ccccc3[nH]2)N(CCN2CC(C(=O)OCC)=CCC2c2cc3ccccc3[nH]2)C1` (stereo not given), for which the composite z-score stood at 0.497 in experiment [1]; 0.237 in experiment [2]; 0.368 in [3]; 0.631 in experiment [5]; 1.03 in experiment [6]; 0.149 in experiment [7]. Moreover, the composite z-score in experiment [8] turned out to be 0.673; in experiment [9], 0.0665; in experiment [10], 1.14; in experiment [11] it was 1.34; in experiment [13], 0.0083; in [14], 0.884. In addition, the composite z-score in experiment [15] is -0.608; in experiment [16] it was -0.0203; in experiment [17], 0.0639; in experiment [18], 0.302; in experiment [19], 0.0389; in experiment [20], 0.927. The values for the z-score in experiment [4] and in experiment [12] were -1.3 (inactive) and -1.87, respectively.

Consider `CCOC(=O)C1=C[C@@H](C(C)(C)C)N(S(=O)(=O)c2ccc(C)cc2)[C@H]1c1ccc(C#N)cc1`, for which the composite z-score was 0.895 in experiment [1]; 0.328 in experiment [2]; 0.113 in experiment [3]; 0.933 in experiment [5]; 1.11 in experiment [6]; 0.658 in [7]. The composite z-score in experiment [8] is 1.09; in [9] it was 0.512; in [10] it was 0.712; in experiment [11], 1.41; in experiment [13], 0.282; in experiment [14] it was 1.37. In addition, the composite z-score is 0.226 in experiment [15]; 0.055 in experiment [16]; -0.154 in experiment [17]; 0.618 in experiment [18]; 0.918 in experiment [19]; 1.09 in experiment [20]. Besides, the z-score in experiment [4] was -0.385 (inactive); in experiment [12] it was -2.04.

For `CC(C)C(O)C1C=CC2C(=O)NC(=O)C2N1Nc1ccccn1` (stereo not given), the composite z-score is 1.09 in [1]; 0.886 in [2]; 0.542 in [3]; 0.109 in experiment [5]; 0.352 in [6]; -0.216 in experiment [7]. In addition, the composite z-score in experiment [8] was 0.401; in [9], -0.0362; in [10], 1.4; in experiment [11], 0.927; in [13] it was 0.108; in [14] it was 0.0802. For the same compound, the composite z-score in experiment [15] is -0.187; in [16] it was 0.009; in [17] it was -0.0793; in [18] it was 0.116; in experiment [19], 0.325; in [20] it was 0.631. In addition, the z-score in [4] is 1.02 (inactive); in [12], -0.43.
